# Several values for one entry are separate records, joined by “and”; a condition that tells them apart may be missing. Identical values can stand only once. The panel holds about 83,000 compounds, 20% with a hit somewhere; the sample as a whole holds those more often.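 A percent growth of 40 corresponds to 60% growth inhibition; 0 means no net growth; -100 means all cells died. Active threshold: below 10.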 Activity calls are given as the source filed them.
# Tested on: MDA-MB-468 breast
# Test: NCI-60 one-dose screen, 48 h (100 = growth as untreated, 0 = no growth, -100 = all killed)
# Details: 10 µM unless noted
row,SMILES,growth
1,C=CC[N+]1(CCO)CCN=C1CCCCCCCCCCCCC (stereo not given),-78.3% (active)
2,O=C(CSc1nc2sc3c(c2c(=O)n1-c1ccccc1)CCCCC3)N/N=C/c1cccc([N+](=O)[O-])c1,19.2% (inactive)
3,Cc1cc(-c2cc(OC(=O)c3ccccc3)ccc2Cl)cc2nnc(Nc3ccc(OCCN4CCCC4)cc3)nc12,84.3% (inactive)
4,COc1ccc(-c2cc3c(C)nc(N)nc3n(C3CCC(OCCO)CC3)c2=O)cn1 (stereo not given),-50% (active)
5,CN(C)CCOc1ccc(-c2nc3ccc(-c4nc5ccc(N6CCN(C)CC6)cc5[nH]4)cc3[nH]2)cc1,40.2% (inactive)
6,Cc1cc(=O)oc2cc(OC(=O)CN3CCN(C)CC3)ccc12,101% (inactive)
7,Cc1ccccc1Cn1cnc2ccc(-c3cc(NC(=O)c4ccc(NC5CCN(C)CC5)cc4)n[nH]3)cc21,94.5% (inactive)
8,CN1C(=O)N(C)C2C1NN=c1s/c(=C\C=C\c3ccccc3)c(=O)n12 (stereo not given),13.9% (inactive)
9,COC(=O)c1nc(-c2ccccc2)oc1S(=O)(=O)N1CCC(C(N)=O)CC1,-14.6% (active)
10,CCCOC(=O)C1c2cc3c(cc2CC(C)C1C(=O)OCCC)OCO3 (stereo not given),102% (inactive)
11,Clc1cc(Cl)cc(-c2ccc(-c3ccc(/C=N/NC4=NCCN4)cc3)s2)c1,-3.62% (active)
12,C[Se]C(=O)CC1=C2C=C(F)C=CC2/C(=C\c2ccc(S(C)=O)cc2)C1C (stereo not given),-46.2% (active)
13,CCCCCCCCCCC(C(O)c1ccccc1)N1CCCCC1 (stereo not given),-21.9% (active)
14,c1ccc(CNc2nc(Nc3ccccc3)nc3ccccc23)cc1,13.2% (inactive)
15,CC(=O)Oc1ccc(N2C(=O)C(Cl)=C(Nc3cccc(C(F)(F)F)c3)C2=O)cc1,96.1% (inactive)
16,Cc1c(CC(=O)OCCO)cc(-c2ccc(Cl)cc2)n1-c1ccccc1,89.1% (inactive)
17,O=C(O)c1ccc(NC(=O)c2cccc(Nc3ccnc(C(F)(F)F)c3)c2)cc1,108% (inactive)
18,CCN(CC)CCCNC(=O)c1c2c(n3ccccc13)C(=O)c1ncccc1C2=O,-70.1% (active)
19,Cn1cc(-c2csc(-c3cn(C)c4ncccc34)n2)c2cccnc21,-10.8% (active)
20,Nc1ncnc2c1C(c1ccccc1)c1ccc3ccccc3c1O2 (stereo not given),86.5% (inactive)

row,SMILES,growth
1,O=C(/C=C\c1ccc(Cl)c(Cl)c1)c1ccccc1,79.8% (inactive)
2,CCN(CC)c1ccc(/C=C(\C#N)c2cc3ccccc3[nH]2)cc1,47.3% (inactive)
3,CC(C)Oc1ccc2cc(-c3nn(CC4CCNCC4)c4ncnc(N)c34)ccc2c1,84.8% (inactive) and -20% (active)
4,Cc1cc(-c2noc(C(F)(F)F)n2)ccc1N1CCN(c2cc(C(=O)N(C)C)no2)CC1,15.2% (inactive)
5,CCc1ccc(-c2ccc(COc3ccc(CC4SC(=O)NC4=O)cc3)cc2)cc1 (stereo not given),35.3% (inactive)
6,Nc1cc(Cl)cc2cccnc12,92.7% (inactive)
7,COC(=O)c1cc(=O)nc(N/N=C/c2ccco2)s1,61.7% (inactive)
8,c1c[nH]c(CNC2CCCCC2)c1,141% (inactive)
9,Clc1ccc(N/N=C/c2ccccn2)nc1,-48.3% (active)
10,O=C(/C=C/c1cccc(O)c1)c1ccccc1O,85% (inactive)
11,CCOC(=O)C#Cc1c(C(=O)OCC)nnn1[C@@H]1O[C@H](COC(C)=O)[C@@H](OC(C)=O)[C@H]1OC(C)=O,61.5% (inactive)
12,Cc1cc(C)n(C(=O)c2sc(=S)n(-c3ccccc3)c2N=Nc2c(N)n[nH]c2N)n1,112% (inactive)
13,COc1ccc(-c2conc2-c2ccccc2)cc1,-4.68% (active)
14,COc1cc(C(F)(F)F)ccc1-c1cc(-c2ccc(F)cc2)n[nH]1,75.6% (inactive)
15,COc1cc(NCCCCCNC(C)C)c2ncccc2c1,87.6% (inactive) and 39.1% (inactive)
16,COc1ccc(/C=C/C(=O)c2cccc(NS(C)(=O)=O)c2)cc1,47% (inactive)
17,COc1ccc(Cl)cc1C(=O)Nc1nc2ccc(Cl)cc2s1,76.7% (inactive)
18,Cc1ccc(/C=C/C(=O)c2ccc(-n3cc(CN4CCN(c5cc6c(cc5F)c(=O)c(C(=O)O)cn6C5CC5)CC4)nn3)cc2)cc1,77.1% (inactive)
19,O=C(Nc1cccc(-n2cc(-c3ccncc3)c(-c3ccc(O)c(Cl)c3)n2)c1)c1cccc(C(F)(F)F)c1,34.3% (inactive)
20,Clc1ccc(/C=C2\CCCC3C2=Nc2ccccc2NC3c2ccc(Cl)cc2)cc1 (stereo not given),60% (inactive)

# Source: PubChem BioAssay (NCI)
